A selection: hits, their analogues and other compounds. The true share with any hit is near 11%.
AMA1-RON2 inh = qHTS for Inhibitors of AMA1-RON; Towards Development of Antimalarial Drug Lead: Primary Screen; Plasmodium falciparum AMA1 (3D7) - RON2 peptide interaction; AlphaScreen AMA1-biotinylated RON2 peptide binding; Potency, µM (highest dose often 58.2 µM), usual class: inhibitors; 360,000 compounds, 0.2% hits; also: nearly all actives have a fitted effect of over 45% in size
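AMA1 (3D7) with his tag at 25 nM final met compounds first, then biotinylated RON2 peptide at 25 nM; detection used donor plus acceptor beads, 10 µg/mL apiece, read by AlphaScreen after 30 min at room temperature.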
NS1 inh = qHTS Assay for Inhibitors of Influenza NS1 Protein Function. Potency, µM (top dose mostly 46.1 µM). AID 2326, 2010. 270,000 compounds, 0.4% hits; calls by dose curve; also: actives are rising curves; nearly all actives have a fitted effect of over 50% in size
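In this qHTS, NS1 from influenza A is expressed in budding yeast, where it slows growth. Cells are switched from glucose to 2% galactose medium (pH 6.0, -URA), treated with compound, and growth recovery is read at OD600.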
Sm TGR block = qHTS Assay for the Inhibitors of Schistosoma Mansoni Peroxiredoxins; Schistosoma mansoni thioredoxin glutathione reductase (TGR), Q962Y6; purified TGR, DTNB reduction, TNB absorbance 405 nm; Potency, µM (top dose mostly 114 µM), actives largely listed as inhibitors; AID 485364, 2010; 360,000 compounds, 3% hits; also: nearly all actives have a fitted effect of over 60% in size
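TGR 20 nM + NADPH 100 uM (dispensed conc.), cpd preinc 15 min RT; start with NADPH (500 uM addition) then DTNB (15 mM addition). Kinetic TNB absorbance, 405 nm filter. Four-parameter Hill fit across titration.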
Pf growth 48h = Primary qHTS for delayed death inhibitors of the malarial parasite plastid, 48 hour incubation; P. falciparum luciferase growth in erythrocytes, 48 h; Potency, µM (titrated, usually from 28.7 µM), usual class: inhibitors; 310,000 compounds, 5.9% hits; AID 504832, 2011
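Parasite viability was followed by luminescence of a genomically integrated firefly luciferase. Cultures held 0.1% parasitemia at 2% hematocrit (final), incubated under 5% CO2 at 37 C.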
Pf growth 96h = Primary qHTS for delayed death inhibitors of the malarial parasite plastid, 96 hour incubation; Potency, µM (series often up to 28.7 µM), actives largely listed as inhibitors; P. falciparum luciferase reporter growth, 96 h; 320,000 compounds, 6.9% hits
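P. falciparum expressing integrated firefly luciferase grown in erythrocytes (2% hematocrit, 0.05% parasitemia final) with compounds for 96 hours at 37 C, 5% CO2. Growth inhibition read as loss of luminescence after adding luciferase detection reagent.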
Each line names hits and unclear results; the compound was inactive in the other large screens. Unless noted, calls follow the shape of the dose curve; as a rule, active = well fitted curve in the direction sought with a large enough effect; inconclusive = small, poorly fitted or top-dose-only effect, or another doubt; inactive = no such curve, though single readings can be large; an effect the other way counts as inactive or inconclusive.

COc1ccc(Cl)cc1Nc1nc(-c2sc(NC(=O)c3ccccc3)nc2C)cs1	Pf growth 48h 1.9µM, Pf growth 96h 2.9µM (no result: AMA1-RON2 inh)
CCOc1ccc(CC(=O)Nc2c(C(=O)c3ccccc3)oc3ccc(OC)cc23)cc1OCC	none (no result: AMA1-RON2 inh, NS1 inh, Pf growth 48h, Pf growth 96h)
CC(C)Cn1nc(C(=O)OCC(=O)NCC(F)(F)F)c2ccccc2c1=O	Pf growth 96h inconclusive (no result: NS1 inh)
CCC12CN3CC(C)(CN(C1)C3c1c(C)[nH]c3ccccc13)C2=O (stereo not given)	none (no result: AMA1-RON2 inh, NS1 inh, Pf growth 48h, Pf growth 96h)
COc1cccc(-n2nc3c(=O)n(Cc4ccccc4Cl)nc(C)c3c2C)c1	Pf growth 48h inconclusive, Pf growth 96h inconclusive
CC1CC(c2ccccc2)n2nc(NC(=O)c3ccco3)nc2N1 (stereo not given)	NS1 inh inconclusive, Pf growth 96h 8.3µM
Oc1ccc(C2C[C@H]3CC[C@@H]2C3)cc1O (stereo not given in full)	Sm TGR block 1µM
CCOC(=O)C1(C)CCCN(C(=O)c2cc(C)on2)C1 (stereo not given)	none (no result: NS1 inh, Sm TGR block, Pf growth 48h, Pf growth 96h)
COc1cccc(C(C(=O)NC(C)(C)C)N(C(=O)CCC(=O)Nc2cc(C)on2)C(C)C)c1OC (stereo not given)	Pf growth 48h 11.7µM, Pf growth 96h inconclusive
O=[N+]([O-])c1cc([N+](=O)[O-])c2cc3ccccc3nc2c1	Sm TGR block 3.5µM, Pf growth 48h inconclusive
O=C(NCCNc1ccc(Cl)cc1[N+](=O)[O-])c1ccccc1F	Pf growth 96h inconclusive
Nc1ccc(C(=O)NCCCCCCNC(=O)c2ccc(N)cc2)cc1	Pf growth 96h inconclusive
Cc1c(C(=O)NCC(c2ccc(Cl)cc2)N2CCOCC2)oc2ccccc12 (stereo not given)	none (no result: AMA1-RON2 inh, NS1 inh, Pf growth 48h, Pf growth 96h)
O=C(NCc1cccc(Cl)c1)c1ccc2nc(N3CCCCC3)sc2c1	none (no result: AMA1-RON2 inh, NS1 inh, Pf growth 48h, Pf growth 96h)
Cc1ccc(NC(=S)NC2CC3CCCC(C2)N3Cc2cccs2)cc1 (stereo not given)	Pf growth 48h inconclusive
CCc1cc2c(=O)oc(-c3ccccc3F)nc2s1	none
CCSc1ncc(Cl)c(C(=O)Nc2ccc(S(N)(=O)=O)cc2)n1	Pf growth 96h 9.28µM
CC(C)c1ccc(/C=C(\c2nc3ccccc3[nH]2)S(=O)(=O)c2ccccc2)cc1	Pf growth 48h 5.9µM, Pf growth 96h 2.3µM
Cc1ccc(OCC(=O)NNc2c3ccccc3nc3ccccc23)cc1	Pf growth 48h 9.3µM, Pf growth 96h inconclusive
CN1C(=O)Cc2cc(S(=O)(=O)N3CCOCC3)ccc21	Pf growth 96h 4.65µM
COc1ccc(CCNC(=O)Cn2cccc2C(=O)c2ccccc2C)cc1OC	Pf growth 96h 9.3µM
COc1ccc(-c2cc(C(F)(F)F)nc(S(=O)(=O)CCCC(=O)Nc3cccnc3Cl)n2)cc1OC	Sm TGR block inconclusive, Pf growth 48h 11.7µM (no result: NS1 inh)
COC(=O)C1=C(C)N(Cc2ccccc2)C(=NCc2cc(OC)c(OC)c(OC)c2)N[C@H]1CCc1ccccc1	Pf growth 48h 13µM, Pf growth 96h inconclusive
Cc1ccccc1N1CCN(C2CCCN(C(=O)c3csc(C(C)C)n3)C2)CC1 (stereo not given)	Pf growth 96h inconclusive
O=S(=O)(Nc1ccc(O)c(CN2CCCCC2)c1)c1ccccc1	Pf growth 48h inconclusive, Pf growth 96h 0.586µM
Cc1nc2ccc(C(=O)OCc3nnc(-c4ccccc4)o3)cc2nc1C	Pf growth 96h 13µM
O=C(Nc1nnc(-c2ccccc2)o1)NC1CCCCC1	Pf growth 48h 12µM, Pf growth 96h 3.7µM
CC(C)OC(=O)N(C)C[C@@H]1OCc2cnnn2CCCC(=O)N([C@@H](C)CO)C[C@@H]1C	none (no result: NS1 inh, Sm TGR block, Pf growth 48h, Pf growth 96h)
Cc1c(CC(=O)NCC(=O)O)c(=O)oc2cc3c(cc12)CCC(C)(C)O3	none
Cc1ccccc1-c1nn2c(-c3ccccc3)nnc2s1	Pf growth 48h inconclusive, Pf growth 96h 9.28µM
CCc1nn(CC(=O)N2CCN(c3cccc(Cl)c3)CC2)c(=O)c2cc3sccc3n12	none (no result: AMA1-RON2 inh, NS1 inh, Pf growth 48h, Pf growth 96h)
CN1c2ccc(Cl)cc2C(=O)NC1c1ccc([N+](=O)[O-])s1 (stereo not given)	Pf growth 48h inconclusive, Pf growth 96h inconclusive
O=C(NCc1ccco1)c1ccc(-c2ccccc2Cl)o1	Sm TGR block 25µM (no result: NS1 inh)
COC(=O)c1c(C)[nH]c(O)c1C=Nc1ccc(C#N)cc1	Sm TGR block 13µM
Cc1ccc(CN(C(=O)Cn2nnc3ccccc32)C(C(=O)NCc2ccco2)c2ccc(C)o2)cc1 (stereo not given)	Pf growth 48h inconclusive, Pf growth 96h inconclusive
O=C(O)CC1SC(=Nc2cccc(C(F)(F)F)c2)NC1=O (stereo not given)	Pf growth 96h 2.9µM (no result: Pf growth 48h)
O=C(O)[C@]1(S(=O)(=O)c2ccccc2)C[C@@H]2ON=C(c3cccc(Br)c3)[C@@H]2C1	none
CCCNC(=O)C(=O)NCC(c1ccc2c(c1)OCO2)N1CCOCC1 (stereo not given)	none (no result: AMA1-RON2 inh, NS1 inh, Pf growth 48h, Pf growth 96h)
O=C(CSc1nc2c([nH]c3ccccc32)c(=O)n1-c1ccc(F)cc1)NCc1ccc(F)cc1	none (no result: AMA1-RON2 inh, NS1 inh, Pf growth 48h, Pf growth 96h)
O=S1(=O)c2ccccc2N=NN1Cc1cc(Cl)cc(Cl)c1	none (no result: AMA1-RON2 inh)
Cc1cccc(-n2cc(-c3ccccc3)c3c(N4CCOCC4)ncnc32)c1	Pf growth 48h inconclusive, Pf growth 96h inconclusive (no result: NS1 inh)
CC(C)C[C@@H](CN=[N+]=[N-])N1CCN(C)CCC1=O	Pf growth 96h 15µM
CCOc1ccc(C(c2c(O)cc(C)n(Cc3ccco3)c2=O)N2CCCCC2)cc1 (stereo not given)	Sm TGR block 7.1µM (no result: AMA1-RON2 inh, NS1 inh, Pf growth 48h, Pf growth 96h)
Cc1nc(SCC(=O)NC(=O)NCc2ccccc2)nc(C)c1C	none (no result: Pf growth 48h)
CC(=O)c1cc(NC(=O)c2ccccc2)c(=O)oc1C	Sm TGR block 35µM, Pf growth 48h inconclusive
N#Cc1ccc(NC(=O)C2=COCCO2)cc1	Sm TGR block 89.1µM (no result: NS1 inh)
CC(C)C[C@H]1CNC(=O)C(=O)N1CC1CCN(CCc2ccc(-c3ccccc3)cc2)CC1	none (no result: NS1 inh, Sm TGR block, Pf growth 48h, Pf growth 96h)
O=C(Nc1ccc(S(=O)(=O)Nc2nccs2)cc1)C(F)(F)F	none (no result: NS1 inh, Sm TGR block, Pf growth 48h, Pf growth 96h)
CCOc1ccccc1C1CC(c2ccc(Br)cc2)Nc2nc(N)nn21 (stereo not given)	Pf growth 48h inconclusive, Pf growth 96h 7.4µM
CCOc1ccc(C2C(C(=O)c3ccc(C)o3)=C(O)C(=O)N2CCCN(CC)CC)cc1 (stereo not given)	Sm TGR block 35µM
COc1ccccc1N(Cc1ccccc1)S(=O)(=O)c1cccc(C(=O)O)c1	NS1 inh inconclusive
CCOC(=O)C1=C(C)N(C)C(=S)NC1c1ccccc1Cl (stereo not given)	Pf growth 96h inconclusive

Screens deposited in PubChem BioAssay by National Center for Advancing Translational Sciences (NCATS).
